According to PubChem BioAssay (NCATS):
“And” between values parts separate entries of the source, which are not always exact repeats. Identical values can stand only once. Records with an inconclusive call do not appear. Unmarked numbers belong to inactive results. The source made the active and inactive calls.

Molecular target: Thyroid hormone receptor beta (Homo sapiens) (UniProt P10828)
Experiment: qHTS assay for small molecule antagonists of thyroid hormone receptor beta signaling (AID 588547; active means well fitted inhibition curve with a large enough effect in the signal ratio, with a control signal flat, not every such curve was filed as active; the % refers to the signal ratio;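 further: cells stimulated with 0.4 nM T3 agonist during compound exposure; on the % scale 0 is the no-effect control and ±100 the full control effect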)
Conditions: TR-UAS-bla HEK293, beta-lactamase ratio, antagonist mode, 18 h
In short: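 TR-UAS-bla GripTite HEK293 cells in 2% charcoal/dextran FBS medium; compounds 0.59 nM to 92 uM with T3 at 0.4nM final, 18 h at 37 C. Beta-lactamase read by CCF4 fluorescence (460/530 nm); Hill fits gave IC50 and efficacy.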

Sequence of Thyroid hormone receptor beta (Homo sapiens) (P10828 whole entry, looked up): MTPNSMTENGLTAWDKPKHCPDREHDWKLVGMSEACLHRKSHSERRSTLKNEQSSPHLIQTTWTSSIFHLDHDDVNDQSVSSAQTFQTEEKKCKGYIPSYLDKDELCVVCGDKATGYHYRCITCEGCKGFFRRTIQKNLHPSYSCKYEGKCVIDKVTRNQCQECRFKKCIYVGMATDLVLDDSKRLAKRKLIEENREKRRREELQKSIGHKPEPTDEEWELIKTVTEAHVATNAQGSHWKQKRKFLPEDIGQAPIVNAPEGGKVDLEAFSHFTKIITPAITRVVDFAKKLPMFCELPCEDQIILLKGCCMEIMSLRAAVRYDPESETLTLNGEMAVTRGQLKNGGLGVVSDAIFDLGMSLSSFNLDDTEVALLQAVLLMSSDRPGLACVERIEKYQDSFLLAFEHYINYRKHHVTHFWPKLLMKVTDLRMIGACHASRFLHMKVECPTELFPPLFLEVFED

| SMILES | activity change % (negative = inhibition) |
| --- | --- |
| C/C(=N\NC(=O)Nc1cc(F)cc(F)c1)c1ncccc1C(=O)O | -6.39% |
| Cc1cnc(C2=NC(C)(C(C)C)C(=O)N2)c(C(=O)O)c1 (configuration not stated) | -3.72% and -20.5% |
| O=S(=O)(c1ccc(O)cc1)c1ccc(O)cc1 | 5% |
| CCOP(=O)(O)C(N)=O | -0.728% |
| Clc1ccc([C@]2(Cn3cncn3)C[C@@H](Br)CO2)c(Cl)c1 | -4.77% and -5.66% |
| CCOP(=O)(SC(C)CC)SC(C)CC (configuration not stated) | -3.53% |
| CNC(=O)Oc1cccc2c1OC(C)(C)C2O (configuration not stated) | 7.05% |
| C/C(=N\C(N)=O)N(C)Cc1ccc(Cl)nc1 | -10.7% |
| O=S1OC[C@@H]2[C@H](CO1)[C@@]1(Cl)C(Cl)=C(Cl)[C@]2(Cl)C1(Cl)Cl (some centres not stated) | 3.09% |
| Cc1ccccc1C(=O)Nc1cccc(OC(C)C)c1 | 5.62% |
| Nc1ccc([N+](=O)[O-])cc1Cl | -8.47% |
| CCCCC(CC)C(=O)Cl (configuration not stated) | 0.279% |
| CCNc1nc(NC(C)(C)C)nc(SC)n1 | 6.54% |
| CCOP(=O)(OCC)SCSCC | 4.37% |
| CCOP(=O)(OCC)SCSC(C)(C)C | -1.18% |
| CNC(=O)Oc1ccc(N(C)C)c(C)c1 | -0.485% |
| COC(=O)c1ccccc1CS(=O)(=O)NC(=O)Nc1nc(OC)cc(OC)n1 | 15.6% |
| Cc1cc(Cl)ccc1OCC(=O)O | 22.2% and -4.04% |
| CCOP(=S)(OCC)Oc1cnc2ccccc2n1 | -0.975% |
| CCCCN(CC)C(=O)SCCC | 1.78% |
| O=[N+]([O-])c1ccc(Oc2ccc(C(F)(F)F)cc2[N+](=O)[O-])cc1 | 5.9% |
| C/C=C(\C)C(=O)O[C@H]1C[C@@H](OC(C)=O)[C@@]2(C(=O)OC)CO[C@H]3[C@@H](O)[C@@](C)([C@]45O[C@@]4(C)[C@H]4C[C@@H]5O[C@@H]5OC=C[C@@]54O)[C@H]4[C@]1(CO[C@]4(O)C(=O)OC)[C@@H]32 | 7.18% |

Test system: not listed separately
Experiment: qHTS assay for small molecule agonists of the antioxidant response element (ARE) signaling pathway (AID 651741; active means well fitted activation curve with a large enough effect in the signal ratio; the % refers to the signal ratio; further: potency means the concentration at half of the fitted maximal effect; on activation: % of control where 0% means no effect)
Conditions: HepG2 ARE-bla reporter, beta-lactamase FRET ratio, 16 h; series mostly up to 96 µM
In short: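 HepG2 ARE-bla reporter cells, 2,000/well; 5 h settle at 37 C/5% CO2; compound pin transfer (23 nL, DMSO); 16 h at 37 C; LiveBLAzer B/G FRET substrate, 2 h RT; fluorescence intensity read.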

| SMILES | Potency |
| --- | --- |
| C/C(=N\NC(=O)Nc1cc(F)cc(F)c1)c1ncccc1C(=O)O | inactive |
| CCCC1COC(Cn2cncn2)(c2ccc(Cl)cc2Cl)O1 (configuration not stated) | 54.5 µM (active) and 61.1 µM (active) |
| Cc1cnc(C2=NC(C)(C(C)C)C(=O)N2)c(C(=O)O)c1 (configuration not stated) | inactive |
| CCOP(=O)(O)C(N)=O | inactive |
| CCOP(=S)(OCC)SCC(=O)NC(C)C | inactive |
| NS(=O)(=O)C(F)(F)C(F)(F)C(F)(F)C(F)(F)C(F)(F)C(F)(F)C(F)(F)C(F)(F)F | 68.6 µM (active) |
| CCOP(=O)(SC(C)CC)SC(C)CC (configuration not stated) | inactive |
| CNC(=O)Oc1cccc2c1OC(C)(C)C2O (configuration not stated) | 54.5 µM (active) |
| O=S1OC[C@@H]2[C@H](CO1)[C@@]1(Cl)C(Cl)=C(Cl)[C@]2(Cl)C1(Cl)Cl (some centres not stated) | 24.3 µM (active) |
| FC(F)(F)c1ccc(OCCCOc2c(Cl)cc(OCC=C(Cl)Cl)cc2Cl)nc1 | 54.5 µM (active) |
| C=CCC1=C(C)[C@@H](OC(=O)[C@@H]2[C@@H](C=C(C)C)C2(C)C)CC1=O | 61.1 µM (active) |
| Cc1ccccc1C(=O)Nc1cccc(OC(C)C)c1 | inactive |
| Nc1ccc([N+](=O)[O-])cc1Cl | inactive |
| CCCCC(CC)C(=O)Cl (configuration not stated) | inactive |
| CCOP(=O)(OCC)SCSCC | inactive |
| CCOP(=O)(OCC)SCSC(C)(C)C | inactive |
| CNC(=O)Oc1ccc(N(C)C)c(C)c1 | 54.5 µM (active) |
| COC(=O)c1ccccc1CS(=O)(=O)NC(=O)Nc1nc(OC)cc(OC)n1 | inactive |
| CCOP(=S)(OCC)Oc1cnc2ccccc2n1 | inactive |
| CCOP(=S)(S)OCC | inactive |
| O=[N+]([O-])c1ccc(Oc2ccc(C(F)(F)F)cc2[N+](=O)[O-])cc1 | 48.6 µM (active) |

Test system: not listed separately
Experiment: qHTS assay for small molecule activators of the p53 signaling pathway (AID 651743; active means well fitted activation curve with a large enough effect in the signal ratio, not every such curve was filed as active; the % refers to the signal ratio; further: % of control where 0% means no effect)
Conditions: HCT-116 p53RE-bla, beta-lactamase FRET ratio, 16 h; activation: active compounds read high
In short: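 Reporter: beta-lactamase driven by p53 response elements, stably integrated in HCT-116 cells. Cells seeded at 4,000/well, 5 h preincubation, compound (DMSO) 16 h at 37 C; B/G FRET substrate 2 h RT; fluorescence intensity read.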

| SMILES | activation |
| --- | --- |
| C/C(=N\NC(=O)Nc1cc(F)cc(F)c1)c1ncccc1C(=O)O | -1.04% and 1.35% |
| CCCC1COC(Cn2cncn2)(c2ccc(Cl)cc2Cl)O1 (configuration not stated) | -6.14% |
| Cc1cnc(C2=NC(C)(C(C)C)C(=O)N2)c(C(=O)O)c1 (configuration not stated) | 0.249% and -2.82% |
| O=S(=O)(c1ccc(O)cc1)c1ccc(O)cc1 | -2.48% |
| CCOc1nc(NC)nc(NC(=O)NS(=O)(=O)c2ccccc2C(=O)OC)n1 | -5.96% |
| COc1ccc(O)c(C(C)(C)C)c1 | 1.43% |
| CCOP(=S)(OCC)SCC(=O)NC(C)C | -0.0599% |
| NS(=O)(=O)C(F)(F)C(F)(F)C(F)(F)C(F)(F)C(F)(F)C(F)(F)C(F)(F)C(F)(F)F | 13.9% |
| Clc1ccc([C@]2(Cn3cncn3)C[C@@H](Br)CO2)c(Cl)c1 | -0.258% and -3.95% |
| CCOP(=O)(SC(C)CC)SC(C)CC (configuration not stated) | -0.0138% |
| CNC(=O)Oc1cccc2c1OC(C)(C)C2O (configuration not stated) | -0.021% |
| C/C(=N\C(N)=O)N(C)Cc1ccc(Cl)nc1 | -4.92% |
| O=S1OC[C@@H]2[C@H](CO1)[C@@]1(Cl)C(Cl)=C(Cl)[C@]2(Cl)C1(Cl)Cl (some centres not stated) | -3.81% and -3.84% |
| FC(F)(F)c1ccc(OCCCOc2c(Cl)cc(OCC=C(Cl)Cl)cc2Cl)nc1 | 2.67% |
| C=CCC1=C(C)[C@@H](OC(=O)[C@@H]2[C@@H](C=C(C)C)C2(C)C)CC1=O | 0.97% |
| Cc1ccccc1C(=O)Nc1cccc(OC(C)C)c1 | -3.37% |
| Nc1ccc([N+](=O)[O-])cc1Cl | -0.946% |
| CCCCC(CC)C(=O)Cl (configuration not stated) | -0.76% |
| CCNc1nc(NC(C)(C)C)nc(SC)n1 | 13.8% |
| CCOP(=O)(OCC)SCSCC | 4.72% |
| CCOP(=O)(OCC)SCSC(C)(C)C | -4.41% |
| CNC(=O)Oc1ccc(N(C)C)c(C)c1 | 2.89% |
| COC(=O)c1ccccc1CS(=O)(=O)NC(=O)Nc1nc(OC)cc(OC)n1 | -2.78% |
| Cc1cc(Cl)ccc1OCC(=O)O | -6.22% and 0.0507% |
| CCOP(=S)(OCC)Oc1cnc2ccccc2n1 | 6.75% |
| CCOP(=S)(S)OCC | -1.75% |
| CCCCN(CC)C(=O)SCCC | 2.73% |
| O=[N+]([O-])c1ccc(Oc2ccc(C(F)(F)F)cc2[N+](=O)[O-])cc1 | -0.528% |
| C/C=C(\C)C(=O)O[C@H]1C[C@@H](OC(C)=O)[C@@]2(C(=O)OC)CO[C@H]3[C@@H](O)[C@@](C)([C@]45O[C@@]4(C)[C@H]4C[C@@H]5O[C@@H]5OC=C[C@@]54O)[C@H]4[C@]1(CO[C@]4(O)C(=O)OC)[C@@H]32 | 6.01% |
